Experimental findings from PubChem BioAssay (NCI) are described below.

Compounds without any hit were thinned out: in the full panel of roughly 83,000, 20% have a hit.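 Single-dose data. Exposure time 48 hours. Values below 10 considered active.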 Active and inactive are the calls of the source.

For the first experiment, the system named is HCT-116 colon. The experiment can be described thus: NCI-60 one-dose screen, 48 h (100 = growth as untreated, 0 = no growth, -100 = all killed). The note with it: 10 µM unless noted.
`CC(C)n1cnc2c(=S)nc[nH]c21`: the growth was 106% (inactive).
In the case of `COC(C(=O)[C@@H](O)[C@@H](C)O)[C@@H]1Cc2cc3cc(O[C@H]4C[C@@H](O[C@H]5C[C@@H](O)[C@H](O)C(C)O5)[C@H](O)C(C)O4)cc(O)c3c(O)c2C(=O)[C@H]1O[C@H]1C[C@@H](O[C@H]2C[C@@H](O[C@H]3C[C@@H](OC)[C@H](O)C(C)O3)[C@@H](O)C(C)O2)[C@H](O)C(C)O1` (stereo partly drawn), the growth was 11.2% (inactive).
In the case of `Cc1cccnc1NC(=S)Nc1ncccc1C`, the growth is 101% (inactive).
For the compound `NC(=O)c1c(NC(=O)c2ccccc2)sc2c1CCC(=O)C2`, the growth is 8.7% (active).
`CCCC(=O)NC(c1ccc2c(c1)OCO2)c1ccc2cccnc2c1O` (stereo not drawn): the growth is 11.8% (inactive).
In the case of `CCCCNc1ccc(C#N)c(OCCN(CC)CC)c1`, the growth was 104% (inactive).
Take `Cc1ccccc1NC(=O)c1sc2nc(C)c(C(=O)/C=C/c3ccccc3)cc2c1N`: the growth was 10.1% (inactive).
`COc1ccc(C(=O)Nc2ncc(Cc3ccc(F)cc3)s2)cc1`: the growth is 13.1% (inactive).
Still for that read-out and setting: under `COC(=O)c1c2c(c[n+]([O-])c1C)C(=O)C(NCc1ccccc1)=CC2=O` stands 1.8% (active); under `Cn1ccc2c3c(ccc21)CC3=O`, 101% (inactive); under `COc1ccc2c3c([nH]c2c1)C(=O)c1nc(C)ccc1C3=O`, 30.3% (inactive).
For `COC(=O)c1c2c(c(C)[n+]([O-])c1C)C(=O)C=C(NCc1ccc(OC)cc1)C2=O`, the growth is -11.6% (active).
Same read-out and setting: the same measure for `O=C1Nc2ccccc2[C@]12CC(c1ccccc1)=NN2`: 26.2% (inactive).
For the compound `CCOc1nc(-c2ccccc2)cc2c(O)c(C(=O)NN)[nH]c(=O)c12`, the growth is 102% (inactive).
Turning to `CCN(CC)C(=S)SC(SC(=S)N(CC)CC)C(=O)c1nnn(-c2ccc([N+](=O)[O-])cc2)c1C`, the growth is 95.7% (inactive).
Consider `CCOC(=O)/C=C1\S/C(=N\Nc2cc(=O)[nH]c3ccc(Cl)cc23)N(c2ccccc2)C1=O`, for which the growth is 38.9% (inactive).
Turning to `CCCc1cc(NC)nc(S(=O)(=O)CC)n1`, the growth is 100% (inactive).
Same read-out and setting: the same measure for `O=C(N/N=C/c1ccc(F)cc1)c1ccc(C(F)(F)F)nc1Nc1cccc(C(F)(F)F)c1`: 10.1% (inactive).
Regarding `CCn1c(SCC(=O)c2ccc(Br)cc2)nnc1-c1ccncc1`, the growth was 105% (inactive).
As for `COC(=O)c1cc(-c2ccccc2)[nH]c1N/N=C/c1c(Cl)cccc1Cl`, the growth is -1.99% (active).
As for `O=C(Nc1nn(-c2ccc(Cl)cc2Cl)nc1-c1ccccc1)c1ccccc1`, the growth is 84.3% (inactive).
On to `CC(=O)N(N=Nc1ccccc1)c1cccc2ccccc12`, for which the growth was 56.4% (inactive).
Consider `C#COc1cccc(Nc2ncnc3ncc(NC(=O)CCl)cc23)c1`, for which the growth is -32.6% [6.25 µM] (active).
Regarding `COc1cc(CNS(=O)(=O)c2ccc(C)cc2)ccc1OCc1cn(-c2ccc(Br)cc2)nn1`, the growth was 100% (inactive).
`Nc1ncnc2c1N=C(c1ccc3c(c1)OCO3)CC(c1ccc([N+](=O)[O-])cc1)N2` (stereo not drawn): the growth was 66.6% (inactive).
Same read-out and setting: under `COC(=O)c1cc(-c2ccc(OC)cc2)[nH]c1N/N=C/c1c(Cl)cccc1Cl` stands -64.5% (active); under `CN(CCOc1ccc(C#N)cc1)CCOc1ccc(C#N)cc1`, 66.2% (inactive); under `O=C(O)/C(=C\c1ccc(Cl)cc1)c1ccc(Cl)cc1`, 98.1% (inactive).

Another experiment deals with KM12 colon. The experiment is described as above. The note with it: 10 µM unless noted.
For `COc1cccc([C@H]2c3[nH]c4ccccc4c3C[C@H]3C(=O)N(CCCCCCC(=O)NO)CC(=O)N23)c1`, the growth was 78.9% (inactive).
In the case of `Clc1ccc(CNc2c3ccccc3nc3ccccc23)cc1`, the growth is 35.6% (inactive).
On the same count and under the same terms, the same measure for `COC(=O)c1c2c(c(C)[n+]([O-])c1C)C(=O)C=C(NCc1ccc(Br)cc1)C2=O`: -11.3% (active); for `COc1ccc(C/C(C)=C(/c2ccc(OCCN3CCCCC3)cc2)c2ccc(OC(=O)NCc3ccccc3)cc2)cc1`: -81.2% (active).
On to `O=C1c2cccc(NCCN=Cc3cc(O)ccc3O)c2C(=O)c2c(NCCN=Cc3cc(O)ccc3O)cccc21`, for which the growth was -71.3% (active).
With `CS(=O)(=O)c1cccc(-c2c(-c3cccc(OS(N)(=O)=O)c3)nc3sccn23)c1`, the growth was 103% (inactive).
Consider `CCCCC[C@@H]1Cc2cc(O)c(C(=O)O)c3c2[C@H](C[C@]2(OC[C@@H](CC(=O)[C@@](C)(CC)C(=O)OC)[C@@H]2C)O3)O1`, for which the growth is 105% (inactive).
Take `Cc1ccc(Cl)cc1Nc1nc(C(F)(F)F)ccc1C(=O)N/N=C/c1cccnc1`: the growth was 34.7% (inactive).
The same measure, in the same setting: the same measure for `CCCC(O)Cn1ncc(C(=O)OCC)c1NC(=O)NCc1ccccc1F` (stereo not drawn): 97.3% (inactive); for `COc1ccc(-c2nc(/C=C3\SC(=NCc4ccccc4)NC3=O)c3ccccn23)cc1`: -78% (active); for `COc1cccc(NC(=O)Cn2cc(CN3CCN(c4ccnc5cc(Cl)ccc45)CC3)nn2)c1`: 78.4% (inactive).
On the same count and under the same terms, under `CO[C@H]1/C=C(/C)CCC[C@H](C)[C@H](O)[C@@H](C)C(=O)C(C)(C)[C@@H](O)CC(=O)O[C@@H]1/C(C)=C/c1csc(C)n1` stands 5.07% (active); under `CC(C)n1cnc2c(=S)nc[nH]c21`, 102% (inactive).
Consider `COC(C(=O)[C@@H](O)[C@@H](C)O)[C@@H]1Cc2cc3cc(O[C@H]4C[C@@H](O[C@H]5C[C@@H](O)[C@H](O)C(C)O5)[C@H](O)C(C)O4)cc(O)c3c(O)c2C(=O)[C@H]1O[C@H]1C[C@@H](O[C@H]2C[C@@H](O[C@H]3C[C@@H](OC)[C@H](O)C(C)O3)[C@@H](O)C(C)O2)[C@H](O)C(C)O1` (stereo partly drawn), for which the growth was 40% (inactive).
As to `Cc1cccnc1NC(=S)Nc1ncccc1C`, the growth was 107% (inactive).
On to `NC(=O)c1c(NC(=O)c2ccccc2)sc2c1CCC(=O)C2`, for which the growth was 5.17% (active).
In the case of `CCCC(=O)NC(c1ccc2c(c1)OCO2)c1ccc2cccnc2c1O` (stereo not drawn), the growth was 30.6% (inactive).
On to `CCCCNc1ccc(C#N)c(OCCN(CC)CC)c1`, for which the growth is 112% (inactive).
For `Cc1ccccc1NC(=O)c1sc2nc(C)c(C(=O)/C=C/c3ccccc3)cc2c1N`, the growth is 9.57% (active).
Consider `COc1ccc(C(=O)Nc2ncc(Cc3ccc(F)cc3)s2)cc1`, for which the growth was 3.05% (active).
In the case of `COC(=O)c1c2c(c[n+]([O-])c1C)C(=O)C(NCc1ccccc1)=CC2=O`, the growth was -0.692% (active).
Take `Cn1ccc2c3c(ccc21)CC3=O`: the growth was 112% (inactive).
Regarding `COc1ccc2c3c([nH]c2c1)C(=O)c1nc(C)ccc1C3=O`, the growth was 36.6% (inactive).
As for `COC(=O)c1c2c(c(C)[n+]([O-])c1C)C(=O)C=C(NCc1ccc(OC)cc1)C2=O`, the growth is -3.93% (active).
With `O=C1Nc2ccccc2[C@]12CC(c1ccccc1)=NN2`, the growth was 31.9% (inactive).
For `CCOc1nc(-c2ccccc2)cc2c(O)c(C(=O)NN)[nH]c(=O)c12`, the growth was 104% (inactive).
For `CCN(CC)C(=S)SC(SC(=S)N(CC)CC)C(=O)c1nnn(-c2ccc([N+](=O)[O-])cc2)c1C`, the growth is 98% (inactive).
Take `CCOC(=O)/C=C1\S/C(=N\Nc2cc(=O)[nH]c3ccc(Cl)cc23)N(c2ccccc2)C1=O`: the growth was 98.5% (inactive).
For the compound `CCCc1cc(NC)nc(S(=O)(=O)CC)n1`, the growth was 113% (inactive).
Take `O=C(N/N=C/c1ccc(F)cc1)c1ccc(C(F)(F)F)nc1Nc1cccc(C(F)(F)F)c1`: the growth was -4.29% (active).
Regarding `CCn1c(SCC(=O)c2ccc(Br)cc2)nnc1-c1ccncc1`, the growth was 106% (inactive).
`COC(=O)c1cc(-c2ccccc2)[nH]c1N/N=C/c1c(Cl)cccc1Cl`: the growth was 10.2% (inactive).
`O=C(Nc1nn(-c2ccc(Cl)cc2Cl)nc1-c1ccccc1)c1ccccc1`: the growth is 80.8% (inactive).
Take `CC(=O)N(N=Nc1ccccc1)c1cccc2ccccc12`: the growth was 108% (inactive).
Regarding `C#COc1cccc(Nc2ncnc3ncc(NC(=O)CCl)cc23)c1`, the growth was 15.7% [6.25 µM] (inactive).
Turning to `COc1cc(CNS(=O)(=O)c2ccc(C)cc2)ccc1OCc1cn(-c2ccc(Br)cc2)nn1`, the growth is 103% (inactive).
Same read-out and setting: the same measure for `Nc1ncnc2c1N=C(c1ccc3c(c1)OCO3)CC(c1ccc([N+](=O)[O-])cc1)N2` (stereo not drawn): 78.4% (inactive); for `COC(=O)c1cc(-c2ccc(OC)cc2)[nH]c1N/N=C/c1c(Cl)cccc1Cl`: 2.76% (active).
The same measure, in the same setting: under `CN(CCOc1ccc(C#N)cc1)CCOc1ccc(C#N)cc1` stands 71.4% (inactive); under `O=C(O)/C(=C\c1ccc(Cl)cc1)c1ccc(Cl)cc1`, 97.6% (inactive).
